SNCA expr inhib = inhibitors of alpha-synuclein (SNCA) gene expression. 140,000 compounds, 0.17% hits. Potency, µM (series often up to 57.2 µM), for the others: top-dose activity change, negative = inhibition, usual class: inhibitors. HEK-293 SNCA-luciferase knock-in, luminescence, 24 h;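 note: potency is the fitted concentration of half-maximal effect; plate controls were DMSO cells for no effect and cell-free wells for full effect; nearly all actives have a fitted effect of over 45% in size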
HEK293 viab = counter-screen for SNCA expression inhibitors: cell viability. Potency, µM (highest dose often 57.1 µM), for inactives: at the highest dose activity change, negative = cytotoxicity, actives largely listed as cytotoxic. 150,000 compounds, 0.12% hits. HEK-293-SNCA-luc viability, GF-AFC fluorescence, 24 h. AID 1671193;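 note: potency is the fitted concentration of half-maximal effect; 0% = DMSO-treated cells and -100% = medium-only wells without cells; nearly all actives have a fitted effect of over 30% in size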
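Cytotoxicity counterscreen: after 24 h compound treatment of genome-edited SNCA-luciferase HEK-293 cells, live-cell protease substrate GF-AFC read by fluorescence after 30 min; activity scaled between DMSO (0%) and medium-only (-100%), curves Hill-fitted.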
IP6K1 inh = IP6K1 kinase inhibition; Q92551; IP6K1 kinase, ADP-Glo luminescence, 2 h; active compounds read low; activity change, % (series mostly up to about 58 µM); 140,000 compounds, 0.81% hits; in the data active = activity change below about -25%; note: % is set by controls: 0 for no effect and ±100 for the full control effect
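ADP-Glo luminescence measures ADP made by human IP6K1 during a 2 h RT reaction with ATP/IP6 (mix at 1.3 mM/130 uM); top library doses 57.5 and 19.1 uM final.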
KDM5B inh = blocks human KDM5B histone demethylase activity. KDM5B demethylase, FDH-coupled NADH fluorescence (FDH is formaldehyde dehydrogenase). Potency, µM (series often up to 57.7 µM), hits mostly inhibitors. AID 1347165. 220,000 compounds, 2.6% hits; note: potency is the fitted concentration of half-maximal effect; 0% is about no effect; nearly all actives have a fitted effect of over 70% in size
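Compound dilutions met 200 nM (final) KDM5BΔAP for 10 min at room temperature before substrate addition. The substrate mix held 12.5 µM H3K4me3 with cofactors 25 µM α-ketoglutarate and 50 µM Fe²⁺. NADH signal gain over 30 min defined activity.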
Numbers without * were called inactive; i = inactive; ? = inconclusive; · = not tested or not shown; ! = a repeat was not active; [ ] = dose if it differs, or a comment. Hits are enriched below; roughly 2.8% of the tested compounds scored in any of these assays. Unless noted, calls come from the whole dose curve; as a rule, active = well fitted curve in the direction sought with a large enough effect; inconclusive = small, poorly fitted or top-dose-only effect, or another doubt; inactive = no such curve, though single readings can be large; an effect the other way counts as inactive or inconclusive.

SMILES	SNCA expr inhib	HEK293 viab	IP6K1 inh	KDM5B inh
N#CCCC(C#N)CSc1nnc(-c2c[nH]c3ccccc23)n1C1CC1 (configuration not stated)	·	·	·	i
Cc1nn(CC(=O)O)c(=O)c2nc(-c3ccccc3)sc12	3%	4%	-13	32µM*
COc1ccc(-c2cc(CC3(NCc4ccc(C)o4)COC3)no2)cc1	-17%[87.6 µM]	-18%[87.6 µM]	-6	i
COc1ccc(CN2CCOc3nc(-c4cc5ccccc5o4)ncc3C2=O)cc1	-1%[87.6 µM]	-9%[87.6 µM]	-1	32µM*
Cc1noc(C)c1-c1cc2cc(CN(C)C)oc2c(Nc2cccc([S+](C)(=O)[O-])c2)n1	11%[87.6 µM]	-9%[87.6 µM]	-4	32µM*
COCCNC(=O)c1ccc2c(c1)C1(CCN(CC3CC3)C1)CN2Cc1ccccc1 (configuration not stated)	-6%[87.6 µM]	-3%[87.6 µM]	12	35µM*
Cc1cccc(C)c1NC(=O)Cn1c(=O)n(Cc2ccc(C(=O)NCc3ccco3)cc2)c(=O)c2sccc21	?	-28%	39	i
O=C(O)c1ccnc(-c2ccnc(NCCc3noc(C4CCC4)n3)n2)c1	10%	-1%	28	28µM*
CC(C)CN[C@H]1CO[C@H]2[C@@H]1OC[C@@H]2Nc1nccc(-c2cccs2)n1	5%[87.6 µM]	-17%[87.6 µM]	13	32µM*
O=c1c2nc(N3CCC(c4ccccc4)CC3)ccc2ncn1Cc1ccccn1	-9%[87.6 µM]	-2%[87.6 µM]	-3	?
Cc1ccc(C(O)Cn2ccn3nc(-c4ccc(F)cc4)cc3c2=O)cc1C (configuration not stated)	-8%	-4%	-1	i
Cn1ncc2c(C(=O)NCCc3ccc(Cl)cc3)cc(-c3ccc(Cl)cc3Cl)nc21	?	-14%	-16	71µM*
COC(=O)c1ccc(COc2ccc(/C=C/c3nc4c(ccc5ccccc54)s3)cc2)cc1	·	·	·	i
Cc1cc(N2CCNC(c3ccccc3)C2)n2nc(C)c(C)c2n1 (configuration not stated)	-5%	?	-14	i
CCCN1CCN(C(=O)c2ccc3c(c2)n(Cc2ccc(F)cc2)c(=O)c2ccnn23)CC1	22%	-30%	7	22µM*
CC1=C(C(=O)N2CCOCC2)C(c2ccc(F)cc2F)NC(=O)N1Cc1ccccc1 (configuration not stated)	·	·	·	i
COc1ccc(-c2ccnc3nc(C4CCCO4)nn23)c(F)c1 (configuration not stated)	-4%	-8%	0	25µM*
COc1ccc(-c2ccc3nnc(CNC(=O)c4ccco4)n3n2)cc1	9%	9%	6	32µM*
COc1ccc2c(c1)CCCC2=O	-35%[25.6 µM]	5%[23.9 µM]	7	·
O=C(Nc1ccccc1Cc1ccccc1)c1cnc2ccccc2n1	·	·	·	i
CCc1ccccc1Nc1nc(N)c(C(=O)c2ccc(C)cc2)s1	·	·	·	i
COc1cccc(C(=O)NCCn2ccn3nc(-c4ccc(F)cc4)cc3c2=O)c1OC	-14%	?	-7	i
C#CCNC(=O)C[C@@H]1CCN(C(=O)Nc2cccc(C(=O)OCC)c2)C[C@@H]1CC	-8%[87.6 µM]	8%[87.6 µM]	-1	16µM*
Nc1ccc2ncnc(N3CCCC3)c2c1	-19%	6%	6	28µM*
CN1CCC(N2CC[C@H](c3nc4ccccc4[nH]3)C2)CC1	30%[87.6 µM]	3%[87.6 µM]	0	i
SMILES	SNCA expr inhib	HEK293 viab	IP6K1 inh	KDM5B inh
CC(C)NC(=O)c1cc(-c2ccc(S(C)(=O)=O)cc2)c2cnn(C)c2n1	-20%	5%	-8	89µM*
CCSc1ncc(Cl)c(C(=O)Nc2nnc(CC)s2)n1	3%	-2%	1	i
COc1ccc(C(=O)N2CCN(c3nc4c(OC)cccc4s3)CC2)cc1OC	-8%	-1%	6	i
Brc1ccc(CN2CCC(c3nc4ncccc4[nH]3)C2)cc1 (configuration not stated)	0%	-2%	2	20µM*!
O=C(NCCc1ccccc1)C1CCN(c2nc3ccccc3nc2C(F)(F)F)CC1	2%	7%	-1	i
O=C(NCc1ccc(Cl)nc1)c1cccn2nccc12	?	0%[87.6 µM]	5	35µM*
O=c1c2c(n(Cc3cccnc3)n1-c1ccccc1)CN(Cc1ccccc1Cl)CC2	?	?	7	?
COc1ccc(CN2CC(COc3ccccc3)C3(C2)CN(c2ccccc2)C3)cc1O (configuration not stated)	?	?	-5	32µM*
CCN(CC)C(=O)c1cc2c(s1)CCC(C(=O)N1CCN(c3ccccn3)CC1)C2 (configuration not stated)	?	-11%	3	28µM*
OC[C@H]1C[C@@H](NCc2cccc(Cl)c2)[C@H](O)[C@@H]1O	1%[87.6 µM]	2%[87.6 µM]	-13	?
COc1ccc(NC2CCCN(C(=O)COc3ccc(C)cc3)C2)cc1 (configuration not stated)	·	·	·	i
CN(CCc1ccccc1)CCN1CC2(CCN(c3ncccc3C#N)CC2)OC1=O	-5%	-4%	-12	32µM*
CCc1nc(C)c(C(=O)Nc2nn(C)c3cccc(N4CCOC4=O)c23)o1	-18%	-5%	22	i
COc1ccc(C(=O)OC2C3C=COC(OC4OC(CO)C(O)C(O)C4O)C3C3(CO)OC23)cc1OC (configuration not stated)	·	-5%[23.9 µM]	-4	·
O=C(c1cc(-c2ccc(F)cc2)nc2ccccc12)N1CCC(Cc2nncn2CC2CC2)CC1	15%	-14%	1	28µM*
COCCN1Cc2ccc(NCC(C)C)nc2C(C)(C(=O)Nc2ccncc2)C1 (configuration not stated)	-13%[87.6 µM]	0%[87.6 µM]	-5	28µM*
CCc1cnn2c(NCc3ccc[n+]([O-])c3)cc(N3CCCC[C@@H]3CCO)nc12	0.061µM*	?	·	·
O=C(NCc1nnc2cc(-c3nc(C4CC4)no3)ccn12)c1cccc(Cl)c1	-24%	-12%	33	14µM*
C#CCN(C)C(=O)C[C@@H]1c2nc(-c3cccnc3)sc2C[C@@H]2[C@](C)(CO)[C@H](O)CC[C@]21C	11%	10%	4	32µM*
Cc1ccc(-c2ccc3nnc(CNC(=O)Cc4cccc(F)c4)n3n2)cc1	?	1%	-9	?
Cc1ccccc1-c1noc(-c2ccc(Br)cc2)n1	·	·	·	i
